Assay outcomes from PubChem BioAssay.
This is a sample that favours compounds with a hit; in the whole collection about 11% have one here.
HP1b chromo inh: blocks HP1-beta chromodomain binding to methylated histone tails | hit rate 0.56% among 390,000 | AID 540317 | Potency, µM (titrated, usually from 114 µM), without a hit: at the highest dose activity change, negative = inhibition, usual class: inhibitors | AlphaScreen HP1-beta / biotin-H3K9me3 peptide binding | P83916; also: nearly all actives have a fitted effect of over 70% in size
Target sequence (P83916 whole entry, looked up): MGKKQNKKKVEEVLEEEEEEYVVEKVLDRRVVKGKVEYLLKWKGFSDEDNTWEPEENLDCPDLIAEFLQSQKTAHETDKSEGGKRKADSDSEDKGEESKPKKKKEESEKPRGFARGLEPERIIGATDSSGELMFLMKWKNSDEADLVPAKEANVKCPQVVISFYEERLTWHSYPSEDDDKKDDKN
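AlphaScreen: HP1-beta (50 nM) preformed 30 min with biotin-H3(1-18)K9me3 peptide (50 nM) in PBS pH 7.4, 0.01% Tween-20. Compound added for 30 min at RT, then streptavidin donor/nickel chelate acceptor beads (10 ug/mL) for 30 min.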
JMJD2A Tudor inh: inhibitors of human JMJD2A Tudor domain; hit rate 4.4% among 390,000; O75164; AlphaScreen JMJD2A-Tudor / H3K4me3 peptide binding; Potency, µM (series often up to 114 µM), without a hit: at the highest dose activity change, negative = inhibition, actives largely listed as inhibitors; AID 504339; also: % is scaled to controls: 0 for no effect and ±100 for the full control effect; nearly all actives have a fitted effect of over 50% in size
G9a inh: blocks human histone lysine methyltransferase G9a | G9a H3K9 monomethylation, AlphaScreen, 2 h | AID 504332 | hit rate 8.8% among 350,000 | Potency, µM (highest dose often 102 µM), for the others: top-dose activity, negative = inhibition, actives largely listed as inhibitors; also: % is scaled to controls: 0 for no effect and ±100 for the full control effect; nearly all actives have a fitted effect of over 75% in size
Target sequence (Q96KQ7 913-1193 limits assumed): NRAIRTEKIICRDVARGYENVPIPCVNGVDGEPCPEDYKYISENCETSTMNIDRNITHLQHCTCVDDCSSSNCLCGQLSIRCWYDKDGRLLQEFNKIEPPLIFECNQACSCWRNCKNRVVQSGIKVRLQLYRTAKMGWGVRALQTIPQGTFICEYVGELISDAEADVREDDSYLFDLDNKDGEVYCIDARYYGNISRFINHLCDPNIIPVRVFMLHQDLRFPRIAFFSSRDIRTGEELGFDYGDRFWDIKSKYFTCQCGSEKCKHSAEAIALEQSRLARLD
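Methyltransferase reactions run at room temperature for 2 h (20 nM enzyme, 500 nM biotin-H3K9 peptide, 20 uM SAM) after a 15 min compound preincubation; product detected by AlphaScreen beads and anti-H3K9me1 antibody.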
L3MBTL1 block: L3MBTL1 (human) inhibition | Q9Y468 | hit rate 0.66% among 230,000 | Potency, µM (top dose mostly 57.1 µM), without a hit: at the top dose activity, negative = inhibition, actives largely listed as inhibitors | AlphaScreen L3MBTL1–H3K9me1 peptide binding | AID 485360; also: % is scaled to controls: 0 for no effect and ±100 for the full control effect; nearly all actives have a fitted effect of over 60% in size
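Read-out is AlphaScreen signal from streptavidin donor and nickel chelate acceptor beads (10 ug/mL final each) bridging L3MBTL1 (50 nM) and biotinylated K9-monomethylated H3(1-15) peptide (75 nM), after 30 min compound exposure at room temperature.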
BAZ2B block: blocks human BAZ2B; AlphaScreen BAZ2B-H3K14Ac peptide displacement; hit rate 4.4% among 360,000; Q9UIF8; AID 504333; Potency, µM (doses to about 114 µM), for inactives: at the top dose activity change, negative = inhibition, usual class: inhibitors; also: % is scaled to controls: 0 for no effect and ±100 for the full control effect; nearly all actives have a fitted effect of over 60% in size
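Compounds, titrated to a top concentration of 110 uM, were incubated 30 min at room temperature with preformed BAZ2B/acetyl-K14 H3 peptide complex (50 nM each). Proximity signal was measured by AlphaScreen after 20 min with beads.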
Numbers without * were called inactive; ? = inconclusive; . = not tested or not shown; [ ] = dose if it differs, or a comment. Calls follow the shape of the dose curve; as a rule, active = well fitted inhibition curve with a large enough effect; inconclusive = small, poorly fitted or top-dose-only effect; inactive = no such curve, though single readings can be large or run the other way. Potency is read from the fitted curve at half-maximal effect.

SMILES	HP1b chromo inh	JMJD2A Tudor inh	G9a inh	L3MBTL1 block	BAZ2B block
Cc1ccc(CSc2nc3cccnc3n2Cc2ccc(C(=O)NCCc3cccs3)cc2)cc1	34%	4%	3%[59 µM]	.	0%
CCOC(=O)C1=C(C)NC(=O)NC1c1ccco1 (stereo not drawn)	-6%	?	-13%[12.7 µM]	?	79µM*
CCOC(=O)CSc1nc(-c2ccccc2)ns1	86%	98%	8.9µM*	52%	193%
O=C(O)c1cc(N/N=C/c2ccc(N3CCOCC3)cc2)ccc1Cl	52%	-34%	-138%[59 µM]	-25%	?
COc1ccc(/C=C/C(=O)NCCCN2CCOCC2)cc1	24%	4%	-6%	.	-8%
O=C(Cc1ccccc1)NCC(=O)Nc1cccc(Cl)c1	9%	6%	-5%	.	-11%
CCN1C(C(=O)c2ccccc2)=C(OC(=O)COc2ccc(OC)cc2)c2ccccc2S1(=O)=O	3%	?	11µM*	.	?
O=C(Cn1nc(CNc2ccc(Br)cc2)[n+]2c1CCCCC2)c1ccc([N+](=O)[O-])cc1	-18%	-32%	71µM*	-30%	?
Cc1cccc(N2CCN(C(c3ccc(F)cc3)c3nnc(-c4ccccc4)o3)CC2)c1C (stereo not drawn)	4%	?	?	.	50µM*
COc1ccc(NC(=O)CSc2oc(-c3ccc(F)cc3)nc2S(=O)(=O)c2ccc(C)cc2)c(OC)c1	?	?	?	.	-20%
Cc1ccc(CSc2ncc(Cl)c(C(=O)Nc3nnc(C)s3)n2)cc1	4%	-26%	8%[59 µM]	.	-12%
CCCOC(=O)c1ccccc1O	.	.	3%[12.7 µM]	.	.
Cc1cc(C)nc(Nc2n[nH]c(COc3ccc(Cl)cc3)n2)n1	25%	4%	11%[59 µM]	8%	8%
CCc1nc(C)cn1S(=O)(=O)c1cc(Br)c(C)cc1OC	5%	-19%	?	-12%	-19%
Cn1c(=O)oc2cc(S(=O)(=O)N3CCCC(C(=O)N4CC=C(c5ccccc5)CC4)C3)ccc21 (stereo not drawn)	.	.	50µM*	-1%	6%
O=C1Nc2c(c(=O)[nH]c(=O)n2Cc2ccccc2)C1(NS(=O)(=O)c1ccccc1)C(F)(F)F (stereo not drawn)	28%	-3%	45µM*	3%	-1%
FC(F)(F)c1ccccc1/C=N/n1c(COc2ccccc2)n[nH]c1=S	?	?	20µM*	.	?
CCCCCOc1ccc(/C=c2\sc3nc(=O)c(-c4ccccc4)nn3c2=O)cc1OC	2%	-4%	-9%[59 µM]	-1%	-5%
COc1ccc(CCNC(=O)CN2CCN(c3ccccc3Cl)CC2)cc1	13%	-17%	-49%[59 µM]	.	-15%
COc1ccc(OC)c(-n2c(-c3ccc(C)cc3)n[nH]c2=S)c1	15%	?	?	-3%	6%
O=C(CSC1=N/C(=C/c2ccco2)C(=O)N1c1ccc(OC(F)F)cc1)NC1CCS(=O)(=O)C1 (stereo not drawn)	-13%	?	45µM*	-1%	50µM*
CCN(CC)S(=O)(=O)c1cccc(C(=O)N/N=C/c2ccccn2)c1	11%	?	?	-5%	56µM*
CSc1nnc(-c2cccc(NC(=S)NN)c2)o1	12%	-21%	7.9µM*	.	?
Cc1cccc(C)c1Nc1nnc(SCC(=O)c2ccc(Br)s2)s1	?	?	-15%[59 µM]	-16%	-8%
CCN(CC)CCn1c2c(c(SCC(=O)Nc3cc(C)cc(C)c3)nc1=O)CCC2	3%	-13%	-47%	1%	10%
SMILES	HP1b chromo inh	JMJD2A Tudor inh	G9a inh	L3MBTL1 block	BAZ2B block
O=C(CC1C(=O)NCCN1Cc1ccc(Cl)c(F)c1)NC1CCCCC1 (stereo not drawn)	33%	?	57%	.	0%
CCc1noc(-c2ccc(NC(C)c3ccccc3)c([N+](=O)[O-])c2)n1 (stereo not drawn)	20%	-14%	-24%[59 µM]	.	2%
NC(=O)c1c(NC(=O)CSc2nnc(-c3ccco3)n2-c2ccccc2)sc2c1CCC2	?	?	?	10µM*	50µM*
Cc1ccc(C)c(S(=O)(=O)N=Nc2c(O)[nH]c3ccccc23)c1	27%	-15%	8.9µM*	-4%	-27%
COc1ccc(N2C(=O)C(CC(=O)Nc3ccc(Cl)cc3)N(Cc3ccc4c(c3)OCO4)C2=O)cc1 (stereo not drawn)	28%	-12%	?	.	-5%
CC(=O)c1ccc(N2CCN(c3ccc4cc(S(=O)(=O)N5CCC(C)CC5)ccc4n3)CC2)cc1	40%	?	18µM*	.	?
COc1ccc(-c2nc(C)ncc2N=Nc2ccccc2)cc1	-80%	45µM*	?	?	11µM*
COc1cccc(C(=O)Nc2ccc3c(c2)C(=O)c2ccccc2C3=O)c1	-12%	18µM*	-14%[59 µM]	1%	-36%
C=CC[n+]1ccc(/C=C2\C=Cc3cc(C)ccc3N2CC)c2ccccc21	?	20µM*	14µM*	.	14µM*
COc1ccc(CCC(=O)Nc2cc([N+](=O)[O-])ccc2OC)cc1	15%	-18%	-5%	-8%	-23%
COc1ccc(Br)cc1C1N2CC3(C)CN1CC(C)(C2)C3=O (stereo not drawn)	34%	-8%	-28%[59 µM]	24%	1%
C=C(C)C(=O)Nc1cccc(C2=NOC3(C2)C[C@@H](C(N)=O)N(C(=O)C2(C)CC2)C3)c1 (stereo partly drawn)	2.5µM*	2.2µM*	?	.	1.6µM*
Cc1cc(C)cc(OCC(=O)Nc2ccc(N3CCCC3)cc2)c1	-36%	?	-11%[59 µM]	-14%	-30%
COc1ccc(NC(=O)c2cccs2)cc1	36%	-3%	-10%[59 µM]	0%	-2%
CO/N=C/C(=N\Nc1ccc(OC)cc1)C(=O)c1ccc(OC)cc1	-26%	?	35µM*	.	?
CCc1ccccc1NS(=O)(=O)c1ccc2c(c1)CCCN2C(=O)C1CCC1	19%[57 µM]	-25%	10%[59 µM]	.	-19%
COc1ccccc1-c1cc(N)n(S(=O)(=O)c2cccc3nsnc23)n1	-41%	?	50µM*	.	?
CCCCN1CCc2c([nH]c3ccccc23)C1=O	21%	4%	6%[12.7 µM]	.	8%
CCCN1C(=O)/C(=C/C=C2\N(CC)c3ccccc3C2(C)C)SC1=S	10µM*	11µM*	?	-16%	1.8µM*
CN1CN(C)c2cccc3cccc1c23	?	-38%	1.4µM*	-21%	?
Cc1ccc(C)c(CSc2ncccc2C(=O)O)c1	2%	-17%	50µM*	11%	-36%
Cn1nnc(NC(=S)NC(=O)c2cccc3c(Cl)cccc23)n1	26%	-18%	?	.	-19%
CCC(=O)N1CCc2cc(S(=O)(=O)CCC(=O)Nc3cccc(C)n3)ccc21	56%	-12%	50µM*	.	7%
Cc1ccc(Nc2c(-c3ccco3)nc3ccccn23)cc1	-38%	?	40µM*	-14%	?
CCc1ccc(Nc2nc3ccccc3nc2NS(=O)(=O)c2ccccc2)cc1	56%	1%	35%[59 µM]	.	3%
